PubChem BioAssay (NCI)
This is part of a sample that, as a whole, favours compounds with a hit. Of some 83,000 tested, about 20% had one in any assay.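 Cells were grown in 96-well plates and exposed to the test compound at a single concentration for 48 hours; results are reported as percent growth, with values below 10 considered active.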 Activity calls are given as the source filed them.

Columns and labels:
Test in all cases: NCI-60 one-dose screen, 48 h (100 = growth as untreated, 0 = no growth, -100 = all killed)
SK-MEL-2 melanoma = conditions: 10 µM unless noted
EKVX NSCLC = conditions: 10 µM unless noted
SN12C renal = conditions: 10 µM unless noted
UO-31 renal = conditions: 10 µM unless noted
TK-10 renal = conditions: 10 µM unless noted
ACHN renal = conditions: 10 µM unless noted
CAKI-1 renal = conditions: 10 µM unless noted
CCRF-CEM leukemia = conditions: 10 µM unless noted
MOLT-4 leukemia = conditions: 10 µM unless noted
SR leukemia = conditions: 10 µM unless noted
OVCAR-8 ovarian = conditions: 10 µM unless noted
OVCAR-5 ovarian = conditions: 10 µM unless noted
OVCAR-4 ovarian = conditions: 10 µM unless noted
IGROV1 ovarian = conditions: 10 µM unless noted
OVCAR-3 ovarian = conditions: 10 µM unless noted
HS 578T breast = conditions: 10 µM unless noted
NCI/ADR-RES ovarian = conditions: 10 µM unless noted
RPMI-8226 leukemia = conditions: 10 µM
A498 renal = conditions: 10 µM unless noted
SK-OV-3 ovarian = conditions: 10 µM

Measured: growth

Cl.Fc1c[c-]c(-c2ccccn2)c(F)c1.[Pt].c1ccc([PH+](CC[PH+](c2ccccc2)c2ccccc2)c2ccccc2)cc1
active: SK-MEL-2 melanoma -76.8% | EKVX NSCLC -99.2% | SN12C renal -75.8% | UO-31 renal -92.4% | TK-10 renal -83.7% | ACHN renal -97.9% | CAKI-1 renal -83.5% | CCRF-CEM leukemia -43% | MOLT-4 leukemia -26.8% | SR leukemia -6.03% | OVCAR-8 ovarian -29.1% | OVCAR-5 ovarian -93.4% | OVCAR-4 ovarian -87.8% | IGROV1 ovarian -75.5% | OVCAR-3 ovarian -97.2% | HS 578T breast -44.6% | NCI/ADR-RES ovarian -35.4%

Cc1ccccc1-c1cc(-c2ccc(Br)s2)[nH]c(=O)c1C#N
inactive: SK-MEL-2 melanoma 113% | EKVX NSCLC 85.6% | SN12C renal 102% | UO-31 renal 83.3% | TK-10 renal 109% | ACHN renal 101% | CAKI-1 renal 88.1% | CCRF-CEM leukemia 106% | MOLT-4 leukemia 92.7% | RPMI-8226 leukemia 102% | OVCAR-8 ovarian 105% | OVCAR-5 ovarian 104% | OVCAR-4 ovarian 108% | IGROV1 ovarian 96.5% | OVCAR-3 ovarian 113% | HS 578T breast 96% | NCI/ADR-RES ovarian 98.5%

O=C1CCC(N2C(=O)c3cccc(NCCOCCOCCNC(=O)c4cc5c(o4)C(=O)c4ccccc4C5=O)c3C2=O)C(=O)N1 (stereo not given)
inactive: EKVX NSCLC 55.9% | UO-31 renal 51% | TK-10 renal 36.1% | ACHN renal 41.9% | CAKI-1 renal 22% | CCRF-CEM leukemia 14.5% | NCI/ADR-RES ovarian 93.7%
active: SK-MEL-2 melanoma -27.8% | SN12C renal -90.6% | MOLT-4 leukemia 6.06% | SR leukemia 9.2% | OVCAR-8 ovarian 3.28% | OVCAR-5 ovarian -90.8% | OVCAR-4 ovarian -93.5% | IGROV1 ovarian -16.1% | OVCAR-3 ovarian -40.6% | HS 578T breast -29.7%

COc1cc(-c2nc(SC(C)C)nc(Nc3ccccc3C)c2C#N)cc(OC)c1OC
inactive: SK-MEL-2 melanoma 103% | EKVX NSCLC 102% | SN12C renal 104% | UO-31 renal 86.3% | ACHN renal 101% | CAKI-1 renal 94.1% | A498 renal 88.4% | CCRF-CEM leukemia 103% | MOLT-4 leukemia 110% | SR leukemia 110% | OVCAR-8 ovarian 103% | OVCAR-5 ovarian 99.1% | OVCAR-4 ovarian 110% | IGROV1 ovarian 104% | OVCAR-3 ovarian 121% | HS 578T breast 104% | NCI/ADR-RES ovarian 109%

Cc1ccccc1-n1nnc(C(=O)Nc2nc(-c3ccccc3)c(-c3ccccc3)s2)c1C
inactive: SK-MEL-2 melanoma 89% [50 µM] | EKVX NSCLC 69.8% [50 µM] | SN12C renal 79.2% [50 µM] | UO-31 renal 86% [50 µM] | ACHN renal 84.6% [50 µM] | CAKI-1 renal 63.5% [50 µM] | A498 renal 104% [50 µM] | CCRF-CEM leukemia 63.5% [50 µM] | MOLT-4 leukemia 67% [50 µM] | SR leukemia 69.5% [50 µM] | OVCAR-8 ovarian 67.9% [50 µM] | OVCAR-5 ovarian 96.5% [50 µM] | OVCAR-4 ovarian 58.1% [50 µM] | IGROV1 ovarian 89.9% [50 µM] | OVCAR-3 ovarian 79.8% [50 µM] | HS 578T breast 46.7% [50 µM]

CN1CCc2cccc3c2C1Cc1ccc(O)c(O)c1-3 (stereo not given)
inactive: SK-MEL-2 melanoma 117% | EKVX NSCLC 75.4% | SN12C renal 88.4% | UO-31 renal 64.2% | ACHN renal 73% | CAKI-1 renal 63.4% | A498 renal 103% | CCRF-CEM leukemia 37.9% | OVCAR-8 ovarian 89% | OVCAR-5 ovarian 88.3% | SK-OV-3 ovarian 102% | IGROV1 ovarian 76.2% | OVCAR-3 ovarian 28% | HS 578T breast 99.1% | NCI/ADR-RES ovarian 81%

COc1cc(C2CC(=O)Nc3c2ccc2ccccc32)cc(Br)c1OC (stereo not given)
inactive: EKVX NSCLC 38.9% | SN12C renal 50.2% | UO-31 renal 27.2% | ACHN renal 45.9% | CAKI-1 renal 27.1% | MOLT-4 leukemia 10.6% | OVCAR-8 ovarian 27.7% | OVCAR-5 ovarian 45.1% | OVCAR-4 ovarian 41% | IGROV1 ovarian 32.4% | HS 578T breast 14%
active: SK-MEL-2 melanoma 8.51% | A498 renal 7.93% | CCRF-CEM leukemia -25.7% | SR leukemia -6.32% | SK-OV-3 ovarian 2.95% | OVCAR-3 ovarian -26.3% | NCI/ADR-RES ovarian -10.7%

c1ccc2cc(Cn3c(-c4ccc5ccccc5c4)[n+](Cc4ccc5ccccc5c4)c4ccccc43)ccc2c1
active: SK-MEL-2 melanoma -67.7% | EKVX NSCLC -11.7% | SN12C renal -88.2% | UO-31 renal -77.1% | ACHN renal -51.5% | CAKI-1 renal -67.3% | A498 renal -64% | CCRF-CEM leukemia -4.24% | MOLT-4 leukemia -35.4% | SR leukemia -27.8% | OVCAR-8 ovarian -62.9% | OVCAR-5 ovarian -12.2% | OVCAR-4 ovarian -17.2% | IGROV1 ovarian -74% | OVCAR-3 ovarian -96% | HS 578T breast -58.9%
inactive: NCI/ADR-RES ovarian 31.2%

Cc1c(C(=O)Nc2nc(-c3ccccc3)cs2)nnn1-c1ccccc1Br
inactive: SK-MEL-2 melanoma 40.1% [50 µM] | EKVX NSCLC 30.7% [50 µM] | SN12C renal 50.9% [50 µM] | UO-31 renal 41.7% [50 µM] | ACHN renal 41.9% [50 µM] | CAKI-1 renal 33.7% [50 µM] | A498 renal 50.5% [50 µM] | CCRF-CEM leukemia 41.1% [50 µM] | MOLT-4 leukemia 17% [50 µM] | SR leukemia 17% [50 µM] | OVCAR-8 ovarian 40.1% [50 µM] | OVCAR-5 ovarian 77.4% [50 µM] | OVCAR-4 ovarian 19.6% [50 µM] | IGROV1 ovarian 68.3% [50 µM] | OVCAR-3 ovarian 57.3% [50 µM] | HS 578T breast 65.3% [50 µM] | NCI/ADR-RES ovarian 38.1% [50 µM]

CCOC(=O)n1cc(C2=C(c3cn(C)c4ccccc34)COC2=O)c2ccccc21
active: A498 renal -14.3% | OVCAR-3 ovarian -29.8% | HS 578T breast 9.62% | NCI/ADR-RES ovarian 2.15%
inactive: SK-MEL-2 melanoma 57.8% | EKVX NSCLC 45.2% | SN12C renal 23.9% | UO-31 renal 34.8% | ACHN renal 26.6% | CAKI-1 renal 13.2% | CCRF-CEM leukemia 16.8% | MOLT-4 leukemia 18.3% | SR leukemia 14% | OVCAR-8 ovarian 16.5% | OVCAR-5 ovarian 29.9% | OVCAR-4 ovarian 28.8% | IGROV1 ovarian 14.7%

COc1ccc(/C=N/OCC(O)CNCc2ccccc2)cc1OC1CCCC1 (stereo not given)
inactive: SK-MEL-2 melanoma 115% | EKVX NSCLC 93.1% | SN12C renal 99.9% | UO-31 renal 69.2% | ACHN renal 99.6% | CAKI-1 renal 84% | CCRF-CEM leukemia 113% | MOLT-4 leukemia 101% | SR leukemia 87% | RPMI-8226 leukemia 98.3% | OVCAR-8 ovarian 104% | OVCAR-5 ovarian 101% | OVCAR-4 ovarian 91.2% | IGROV1 ovarian 95.7% | OVCAR-3 ovarian 104% | HS 578T breast 111% | NCI/ADR-RES ovarian 104%

Cc1c(C(=O)Nc2nc(-c3ccccc3)cs2)nnn1-c1cccc2ccccc12
inactive: SK-MEL-2 melanoma 48.2% [50 µM] | EKVX NSCLC 39.3% [50 µM] | SN12C renal 67.9% [50 µM] | UO-31 renal 49.7% [50 µM] | ACHN renal 58.1% [50 µM] | CAKI-1 renal 35.8% [50 µM] | A498 renal 58.5% [50 µM] | CCRF-CEM leukemia 47.2% [50 µM] | MOLT-4 leukemia 30.4% [50 µM] | SR leukemia 29.2% [50 µM] | OVCAR-8 ovarian 50.9% [50 µM] | OVCAR-5 ovarian 86.8% [50 µM] | OVCAR-4 ovarian 23.7% [50 µM] | IGROV1 ovarian 69.9% [50 µM] | OVCAR-3 ovarian 71.8% [50 µM] | HS 578T breast 79.5% [50 µM] | NCI/ADR-RES ovarian 65.1% [50 µM]

O=C(NCc1ccc(F)cc1)C1CN(c2ccc(Cl)cc2)N(c2ccc(Cl)cc2)C1=O (stereo not given)
inactive: SK-MEL-2 melanoma 64.6% | EKVX NSCLC 74.8% | SN12C renal 83% | UO-31 renal 51% | ACHN renal 75.6% | CAKI-1 renal 57.6% | A498 renal 39.8% | CCRF-CEM leukemia 61.8% | MOLT-4 leukemia 37.1% | SR leukemia 24.3% | RPMI-8226 leukemia 72.8% | OVCAR-8 ovarian 80% | OVCAR-5 ovarian 85.6% | OVCAR-4 ovarian 66.6% | IGROV1 ovarian 77.4% | HS 578T breast 52.6% | NCI/ADR-RES ovarian 52.9%
active: OVCAR-3 ovarian 9.08%

N#C/C(=C\c1ccc[nH]1)c1cc2ccccc2[nH]1
inactive: SK-MEL-2 melanoma 65.9% | EKVX NSCLC 37.4% | SN12C renal 72.3% | UO-31 renal 55% | ACHN renal 69.7% | CAKI-1 renal 52.4% | A498 renal 69.2% | CCRF-CEM leukemia 52% | MOLT-4 leukemia 62.9% | SR leukemia 68.3% | OVCAR-8 ovarian 74.9% | OVCAR-5 ovarian 82.4% | OVCAR-4 ovarian 24.1% | IGROV1 ovarian 59.2% | OVCAR-3 ovarian 81.1% | HS 578T breast 87.5% | NCI/ADR-RES ovarian 76.9%

Cc1ccc(C2SCC(=O)N2NC(=O)c2[nH]c3ccc(F)cc3c2-c2ccccc2)cc1 (stereo not given)
inactive: SK-MEL-2 melanoma 97.6% | EKVX NSCLC 84.4% | SN12C renal 95.8% | UO-31 renal 75.1% | ACHN renal 89.9% | CAKI-1 renal 77.1% | A498 renal 86.5% | CCRF-CEM leukemia 89.1% | MOLT-4 leukemia 69.2% | SR leukemia 76.1% | RPMI-8226 leukemia 86.7% | OVCAR-8 ovarian 92.1% | OVCAR-5 ovarian 99.9% | OVCAR-4 ovarian 79.7% | SK-OV-3 ovarian 107% | IGROV1 ovarian 88.4% | OVCAR-3 ovarian 92% | HS 578T breast 95.3% | NCI/ADR-RES ovarian 92%

COc1cc(CNCCCN2C(=O)c3ccc4c5c(ccc(c35)C2=O)C(=O)N(CCCNCc2cc(OC)c(OC)c(OC)c2)C4=O)cc(OC)c1OC
inactive: CAKI-1 renal 36.9% | NCI/ADR-RES ovarian 71.1%
active: SK-MEL-2 melanoma -71.8% | EKVX NSCLC -72.9% | SN12C renal -98.9% | UO-31 renal 4.39% | ACHN renal -24.5% | A498 renal -11.5% | CCRF-CEM leukemia 0.649% | MOLT-4 leukemia -12.6% | SR leukemia -3.1% | OVCAR-8 ovarian -52% | OVCAR-5 ovarian -67.7% | OVCAR-4 ovarian -97% | SK-OV-3 ovarian -59.6% | IGROV1 ovarian -51.2% | OVCAR-3 ovarian -27.7% | HS 578T breast -34.1%

CCN(CC)c1ccc(/C=C(\C#N)c2cc3ccccc3[nH]2)cc1
inactive: SK-MEL-2 melanoma 43.3% | EKVX NSCLC 71.5% | SN12C renal 69.4% | UO-31 renal 81.1% | ACHN renal 70.7% | CAKI-1 renal 41.6% | A498 renal 52.7% | CCRF-CEM leukemia 50.9% | MOLT-4 leukemia 37.8% | SR leukemia 24.6% | OVCAR-8 ovarian 63.4% | OVCAR-5 ovarian 72.4% | IGROV1 ovarian 65.1% | OVCAR-3 ovarian 20.9% | HS 578T breast 58.3% | NCI/ADR-RES ovarian 35.4%
